This is one part of a sample in which hits are shown more often than they occur.
Methyltransferases: Primary Screen for Target Class Profiling of Small Molecule Inhibitors of Methyltransferases | purified enzyme, MTase-Glo SAH luminescence; stronger effect = lower value | calls only at 40 µM | 25,000 compounds, 3.9% hits; call rule not given here
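Each enzyme was assayed with SAM and its substrate. SAH formation detected by MTase-Glo luminescence; single-point 40 uM screen[…].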
Starred values were filed as active, the others as inactive; i = inactive; + = active, no number. On the % scale 0 is the no-effect control and ±100 the full control effect.

SMILES	Methyltransferases
CC1CCCC(NC(=O)C2(C)Cn3c(nc4ccccc43)C(=O)N2Cc2ccccc2Cl)C1C (stereo unspecified)	i
CCCN1C(=O)c2c(C(=O)NCc3ccccc3OC)ncn2CC1(C)C(=O)NCc1ccc(C)cc1 (stereo unspecified)	i
Nc1nc(NC2CC2)cc(-c2cccc(Cl)c2Cl)n1	+
C=C(C)C(=O)OC1CC2(C)OC(=CC2=O)C(=C)CC2OC(=O)C(=C)C12 (stereo unspecified)	i
COCCN(C)C[C@H]1C[C@@H](CO)CN(C(=O)c2ccc(C)c(Cl)c2)C1	i
Cc1ccc(N2C(=O)CSc3c(c4ccccc4n3C)C2C(=O)NCc2ccc(F)cc2)cc1C (stereo unspecified)	i
CCOC(=O)c1cc2n(n1)CC(C)(C(=O)NCc1ccc(F)cc1)N(c1ccc(C)cc1C)C2=O (stereo unspecified)	i
O=C(CCc1nnc2n(Cc3ccc(F)cc3)c(=O)c3ccccc3n12)N1CCN(C2CCCCC2)CC1	i
CC(C)(O)C1CC=C(C(=O)OCC2OC(Oc3c(O)cc(C(=O)O)cc3O)C(O)C(O)C2O)CC1 (stereo unspecified)	+
CC1CC(=O)C2=C(O1)OC1(C)CCC3C(C)(C)C4OC4C(=O)C3(C)C1C2 (stereo unspecified)	+
CC1(C(=O)NCc2ccc(F)cc2)Cn2cnc(C(=O)NCc3ccccc3F)c2C(=O)N1C1CC1 (stereo unspecified)	i
NCC(CNc1nc(Nc2cccc(NC(=O)N3CCCC3)c2)ncc1I)C(=O)c1cccs1 (stereo unspecified)	+
CCCn1c(=O)c2ccc(C(=O)NCC(C)C)cc2n2c(=O)n(Cc3cccc(F)c3)nc12	i
COc1ccc(OC)c(CCNC(=O)CCc2nnc3n(Cc4ccc(F)cc4)c(=O)c4ccccc4n23)c1	i
COc1ccc(CN2C(=O)c3cc4ccccc4n3CC2(C)C(=O)NCc2ccccc2)cc1OC (stereo unspecified)	+
CC(O)(CC(=O)O)CC(=O)O[C@@H]1[C@@H](O)[C@H](OCCc2ccccc2)O[C@H](CO)[C@H]1O (stereo partly specified)	i
Cc1ccc(C)c(N2CCN(C(=O)c3ccc4c(=O)[nH]c5c(C(=O)NC(C)C)sc(=S)n5c4c3)CC2)c1	+
Cc1ccccc1N1C(=O)c2cc3sccc3n2CC1(C)C(=O)NC1CCCCC1 (stereo unspecified)	i
COC(=O)c1ncn2c1C(=O)N(C(C)c1ccccc1)C(C)(C(=O)NC1CCCCCC1)C2 (stereo unspecified)	i
CCOC(=O)c1cc2n(n1)CC(C)(C(=O)NCc1ccc(F)cc1)N(c1ccc(OC)cc1)C2=O (stereo unspecified)	i
CSc1ccc(CNC(=O)c2cc3n(n2)CC(C)(C(=O)NCc2ccccc2)N(C)C3=O)cc1 (stereo unspecified)	i
Cc1ccc(C)c(-c2cc(C(F)(F)F)nn2-c2ccc(S(N)(=O)=O)cc2)c1	+
CC(C)CN(CCN1C(=O)c2cc3occc3n2CC1(C)C(=O)NC1CCCCCC1)CC(C)C (stereo unspecified)	i
COc1ccc(-c2nn(-c3ccccc3C)cc2CN2CCCN(C)CC2)cc1F	i
CCn1c2ccccc2c2cc(Nc3ccnc(NCCCN4CCOCC4)n3)ccc21	+
SMILES	Methyltransferases
O=C(/C=C/c1ccc(O)cc1)OC[C@]12O[C@H]1[C@@H](O)[C@@H]1C=CO[C@@H](O[C@@H]3O[C@H](CO)[C@@H](O)[C@H](O)[C@H]3O)[C@@H]12	i
COc1ccc(CCN2C(=O)c3cc4occc4n3CC2(C)C(=O)NC2CCCCC2C)c(OC)c1 (stereo unspecified)	i
COc1ccc(OC)c(CN2C(=O)c3cc(-c4ccccc4)nn3CC2(C)C(=O)NCc2ccccc2)c1 (stereo unspecified)	i
C=C1C(=O)OC2C1C(O)CC1(C)C(O)CCC(C=O)C21 (stereo unspecified)	i
COc1ccc(CN2CCCC3(CC(c4cccc(C(F)(F)F)c4)=NO3)C2)cc1 (stereo unspecified)	i
Cc1ccc(Cn2c(=O)c3ccccc3n3c(CCC(=O)N4CCN(c5cccc(C)c5C)CC4)nnc23)cc1	i
CC(=O)Nc1c2n(c3ccccc13)CC(C)(C(=O)NC1CCCC1)N(Cc1ccco1)C2=O (stereo unspecified)	i
CCc1cccc(NS(=O)(=O)c2cc3[nH]c(=O)[nH]c3cc2C)c1	i
COc1ccc(OC)c2c1cc1n2CC(C)(C(=O)NC2CCCC2)N(Cc2cccs2)C1=O (stereo unspecified)	i
COc1ccc(CNc2nc3c(S(=O)(=O)c4ccc(Cl)cc4)nnn3c3ccccc23)cc1	i
CN1C(=O)c2cc(NC(=O)c3ccccc3Cl)ccc2N2CCN=C12	i
CCN(Cc1nccn1C)C(=O)c1ccc(N2CCC(COC)C2)nc1 (stereo unspecified)	i
C=CC(C)(CCC=C(C)C)O[C@@H]1O[C@H](CO)[C@@H](O)[C@H](O)[C@H]1O (stereo partly specified)	i
COc1ccc(Cl)cc1NC(=O)Cn1nc2n(CCCOC(C)C)c(=O)c3ccccc3n2c1=O	i
O=c1[nH]c2ccccc2n1C1CCN(S(=O)(=O)c2ccc(-n3cnnn3)cc2)CC1	i
COc1ccc2c(c1)c(NC(C)=O)c1n2CC(C)(C(=O)NC2CCCC2)N(Cc2ccco2)C1=O (stereo unspecified)	i
COc1ccc(C(=O)Nc2ccc3c(c2)CN(CCc2ccccc2)C(=O)C(C)O3)cc1OC (stereo unspecified)	i
CCOCCCN1C(=O)c2cc3sccc3n2CC1(C)C(=O)NC1CCCCCC1 (stereo unspecified)	i
COc1cc(Nc2nc3c(S(=O)(=O)c4ccccc4)nnn3c3ccccc23)cc(OC)c1	i
CC(C)CCNC(=O)C1(C)Cn2c(cc3ccccc32)C(=O)N1CCCc1ccccc1 (stereo unspecified)	i
CCc1ccccc1N1C(=O)Cn2cccc2C1C(=O)NC1CCCCC1C (stereo unspecified)	i
Cc1cc(N2CCOCC2)ccc1Nc1nc(NC2CCCCC2)c2[nH]cnc2n1	+
Brc1c(Br)c(Br)c2[nH]cnc2c1Br	+
CCc1cc(Nc2nccc(-c3c(-c4ccc(OC)c(C(=O)Nc5c(F)cccc5F)c4)nc4ccccn34)n2)c(OC)cc1N1CCC(N2CCN(S(C)(=O)=O)CC2)CC1	+
CC(C)NC(=O)c1sc(=S)n2c1[nH]c(=O)c1ccc(C(=O)NC(C)CCc3ccccc3)cc12 (stereo unspecified)	i
CC(C)OCCCN1C(=O)c2cc3ccccc3n2CC1(C)C(=O)NC1CCCCCC1 (stereo unspecified)	i
COC(=O)c1cc2n(n1)CC(C)(C(=O)NC1CCCCCC1)N(c1cccc(SC)c1)C2=O (stereo unspecified)	i
Cn1cccc1C(=O)N1CC[C@H](CO)[C@H](NC(=O)C2CC2)C1	i
